# Screening data from PubChem BioAssay.
# TDP1 cell noCPT – qHTS for Inhibitors of human tyrosyl-DNA phosphodiesterase 1 (TDP1): qHTS in cells in absence of CPT; Potency, µM (top dose mostly 46.2 µM), inactives show top-dose activity change, negative = growth inhibition, usual class: inhibitors; 15% of 420,000 active; DT40 Tdp1-/- hTDP1 cells, no CPT, ATP luminescence, 48 h; further: on the % scale 0 is the no-effect control and ±100 the full control effect; nearly all actives have a fitted effect of over 55% in size
#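 Camptothecin absent (DMSO only). Human TDP1-complemented DT40 knockout cells, 400 cells/well, 37 °C for minimum 48 hr; ATP measured via CellTiter-Glo, 30 min dark incubation, luminescence.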
# HT1080 IDH1KD tx – HT-1080 IDH1 knockdown cell toxicity (counter line). 2% of 360,000 active. HT-1080 IDH1 knockdown viability, ATP luminescence, 48 h. Potency, µM (highest dose often 46.1 µM), without a hit: at the top dose activity, negative = toxicity, most hits filed as cytotoxic;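 further: 0% = DMSO wells and -100% = cell-free medium wells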
#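 Using the IDH1-knockdown HT-1080 line run in the same batch and compound series as the NT line, viability after 48 h at 37 °C was determined by CellTiter-Glo luminescence and expressed as % activity.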
# HepG2 viability – counter-screen for TGF-b inhibitors: cytotoxicity in HepG2 cells; HepG2 CAGA-GFP viability, ATP luminescence, 18 h; Potency, µM (doses to about 46.1 µM), inactives show top-dose activity change, negative = cytotoxicity, most hits filed as cytotoxic; 0.76% of 410,000 active; AID 588856
#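 HepG2 CAGA-GFP cells (1000/well, DMEM with 1% FBS) received compound, then TGF-beta at 500 pg/mL final, and were incubated 18 hours at 37 degrees C. Viability was read by CellTiter-Glo luminescence. Media-only wells were set as complete cell-killing and DMSO as no toxicity.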
# TDP1 cell CPT – growth inhibition of DT40 Tdp1-/-;hTDP1 cells with camptothecin (screen for TDP1 inhibitors); chicken DT40 Tdp1-/-;hTDP1 cells + 20 nM CPT, ATP luminescence, 48 h; Potency, µM (doses to about 46.2 µM), inactives show at the highest dose activity change, negative = growth inhibition, usual class: inhibitors; 12% of 420,000 active; AID 686979; further: on the % scale 0 is the no-effect control and ±100 the full control effect; nearly all actives have a fitted effect of over 55% in size
#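 Chicken DT40 Tdp1-/- cells complemented with human TDP1, 400 cells/well, exposed to compounds plus 20 nM camptothecin for at least 48 h at 37 C; viability read as ATP content by CellTiter-Glo luminescence.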
# HT1080-NT tox – kills 2HG-producing HT-1080-NT fibrosarcoma cells; HT-1080-NT fibrosarcoma viability, CellTiter-Glo ATP luminescence, 48 h; Potency, µM (titrated, usually from 46.1 µM), for inactives: at the top dose activity, negative = less viability, most hits filed as cytotoxic; 1.6% of 360,000 active;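 further: NT is the 2HG producing partner of a matched IDH1 knockdown line; 0% = DMSO-treated cells and -100% = media-only wells without cells; nearly all actives have a fitted effect of over 55% in size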
#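 HT-1080-NT fibrosarcoma cells (2HG-overproducing), 750 cells/well in RPMI with 5% FBS, dosed after 2 h and incubated 48 h at 37C. CellTiter-Glo luminescence normalized to DMSO and no-cell wells; concentration-response curves fitted and classed.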
# TGFb SMAD3 inh – blocks TGF-b signaling; HepG2 CAGA-GFP TGF-b/SMAD3 reporter, GFP fluorescence, 18 h; TGF-beta stimulated, 500 pg/mL final; Potency, µM (top dose mostly 46.1 µM), for the others: at the top dose activity, negative = inhibition, hits mostly inhibitors; 1.2% of 410,000 active; further: on the % scale 0 is the no-effect control and ±100 the full control effect; nearly all actives have a fitted effect of over 65% in size
#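 HEPG2 CAGA-GFP cells (1000/well, DMEM with 1% FBS) were pre-incubated 2 h at 37 degrees C, given compound by pin tool, then stimulated with TGF-beta at 500 pg/mL final for 18 h before per-cell GFP fluorescence imaging.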
# * = called active by the depositor; u = inconclusive; x = no result shown; [ ] = remark or other dose. An excerpt weighted towards active compounds, which were near 17% of everything screened. The call rests on the fitted dose curve; in most records, active means well fitted curve in the direction sought with a large enough effect; inconclusive means small, poorly fitted or top-dose-only effect, or another doubt; inactive means no such curve, though single readings can be large; an effect the other way counts as inactive or inconclusive. Potency means the concentration at half of the fitted maximal effect.
SMILES,TDP1 cell noCPT,HT1080 IDH1KD tx,HepG2 viability,TDP1 cell CPT,HT1080-NT tox,TGFb SMAD3 inh
CCc1nc2ccc(C(=O)NCCCn3ccnc3)cn2c1N(CC)CCN(C)C,-0.2%,10.7%,-7.6%,-16.6%,11.8%,6.9%
Cc1onc(-c2ccccc2)c1C(=O)Nc1ccncc1,u,-0.5%,-10.1%,u,-1.7%,0.8%
CCOc1cc(/C=N\NC(=O)Cc2ccccc2)ccc1OCC(=O)Nc1ccc(C)c(C)c1,20.6µM*,9.8%,-87.5%,13µM*,3.8%,u
CN(C)S(=O)(=O)c1ccc(NC(=O)Cn2nc(-c3ccc4c(c3)OCCO4)ccc2=O)cc1,20.6µM*,6.4%,1.8%,u,7.5%,1.0%
COc1ccc(C(C)=O)cc1CSc1nnc(Nc2ccc(C)cc2)s1,23.1µM*,u,-0.8%,u,u,u
CCOC(=O)c1nc(S(C)(=O)=O)ncc1N1CCOCC1,-7.0%,0.5%,-1.9%,0.1%,-1.9%,4.1%
CC#CC[N+](C)(C)CC(=O)c1ccccc1,24.9%,12.6%,-32.8%,7.1%,1.4%,21.4%
CCN(C(=O)CN1C(=O)NC2(CCCC2)C1=O)c1nc2c(C)cccc2s1,13µM*,-17.3%,-32.5%,u,-1.4%,-4.6%
O=C(CCSc1ccccc1)Nc1nccs1,11.7%,10.6%,-4.2%,-3.5%,2.7%,32.7%
CCC(=O)Oc1ccc(C/C(=N\O)c2ccc(O)cc2O)o1,18.4µM*,u,-32.2%,u,u,-4.3%
N#Cc1ccccc1OCC(=O)Nc1nc(-c2ccccn2)cs1,5.17µM*,u,-0.3%,2.91µM*,u,-0.4%
C=CC(C)N1C(=O)S/C(=C\c2ccc(N3CCOCC3)cc2C)C1=O (stereo not drawn),13µM*,2.3%,6.5%,20.6µM*,6.7%,2.9%
O=C(OCC(=O)c1c[nH]c2ccccc12)c1ccco1,-20.5%,4.4%,-0.4%,-17.6%,-0.5%,-14.3%
CCNC(=O)c1cccc(NC(=O)CN2C(=O)NC3(CCCCC3)C2=O)c1,2.4%,2.8%,-13.2%,5.6%,0.9%,0.4%
CCCC[C@@H]1Cc2[nH][nH]c(=O)c2[C@H](c2ccc3ccccc3c2)O1,18.4µM*,23.1µM*,x,-1.4%,0.3%,x
CC1=C(C(=O)OC2CCCC2)C(c2ccc(C)o2)C2=C(CC(c3cccs3)CC2=O)N1 (stereo not drawn),16.4µM*,u,11.0%,u,u,u
CCOc1cc(S(=O)(=O)NCc2ccncc2)ccc1Cl,0.581µM*,u,-13.8%,0.517µM*,u,-17.3%
C=CCn1c(SCc2ccc(C#N)cc2)nnc1-c1ccc(C)cc1,16.4µM*,11.8%,-5.8%,u,6.0%,-35.4%
Cc1cccn2c(=O)c3cc(S(=O)(=O)c4ccccc4)c(=N)n(Cc4cccnc4)c3nc12,23.1µM*,1.0%,10.9%,-28.2%,-8.9%,-3.8%
CC1CC1C(=O)N1CCN(S(=O)(=O)c2cc(C(F)(F)F)cc(C(F)(F)F)c2)CC1 (stereo not drawn),u,-13.1%,-45.9%,16.4µM*,-0.9%[9.24 µM],14.1µM*
CCn1c(C)c(C)c2cc(C(=O)NC3CCCCCC3)ccc21,20.6µM*,6.3%,-2.8%,16.4µM*,11.6%,-3.8%
CCc1ccc(S(=O)(=O)NCc2cn3ccccc3n2)s1,u,-1.4%,-7.7%,u,-2.0%,-26.7%
COCCn1cnc2c1-c1ccc(OC)c(c1)OC/C=C\COc1cccc-2c1,x,x,-11.7%,x,x,-15.0%
O=C1C(NS(=O)(=O)c2ccc(Br)cc2)=C(N2CCCCC2)C(=O)c2ccccc21,18.4µM*,-15.6%,-90.1%,u,u,u
CCC(=O)N1CCc2cc(S(=O)(=O)N3CCN(c4ccccc4F)CC3)ccc21,-9.0%,x,-17.7%,-0.1%,x,-3.4%
SMILES,TDP1 cell noCPT,HT1080 IDH1KD tx,HepG2 viability,TDP1 cell CPT,HT1080-NT tox,TGFb SMAD3 inh
CC(C)(C)C1CCSC2=NCCC[C@]2(c2ccccc2)C1 (stereo partly drawn),18.4µM*,-24.8%,x,u,-16.0%,x
C[C@@H]1CC[C@]2(C(=O)O)CC[C@]3(C)C(=CCC4[C@]56CC[C@@](O)(OC5)C(C)(C)C6CC[C@]43C)C2[C@H]1C (stereo partly drawn),18.4µM*,u,-34.2%,13µM*,u,u
CCCCCCSc1nsc(NC(=O)CC(C)C)n1,u,14.6µM*,-19.6%,-17.3%,u,u
COc1ccc(-n2c(N3CCN(C)CC3)nc3sc4c(c3c2=O)CCCCC4)cc1,14.6µM*,8.9%,3.4%,23.1µM*,-0.4%,1.3%
C=CCN(c1ccccc1)S(=O)(=O)c1cccc(C(=O)O)c1,-6.2%,10.7%,-1.8%,0.8%,8.6%,-1.2%
COc1cc(/C=C2/C=Cc3ccccc32)ccc1N(C)C,u,x,-48.0%,u,x,-0.8%
Cc1ccc(S(=O)(=O)NN2CCCCCC2)cc1,-10.7%,4.1%,-15.6%,-0.7%,-1.3%,-1.2%
CN(C)CC/C=C1/c2cc(F)ccc2CSc2ccc(F)cc21,-7.2%,-7.3%,-1.2%,u,-10.4%,12.7%
O=C(C1=C[C@H](c2ccc3c(c2)OCO3)C[C@H](OCc2ccc(CO)cc2)O1)N1CCN(Cc2ccc3c(c2)OCO3)CC1,u,-6.7%,-7.6%,u,-5.5%,-34.7%
CCOC(CNC(=O)c1ccc2c(c1)ncn2-c1ccc(F)c(F)c1)OCC,-6.1%,0.9%,1.2%,-10.7%,-1.1%,-3.5%
Cc1ccccc1Nc1c(-c2ccc(Cl)s2)nc2cccc(C)n12,u,x,-17.9%,8.2µM*,x,-1.0%
Cc1cccc(CN2CCN(C3CN(Cc4ccc([N+](=O)[O-])cc4)S(=O)(=O)C3)CC2)c1 (stereo not drawn),23.1µM*,u,-8.5%,16.4µM*,-6.6%,u
Cc1ccc(C)c(NC(c2ccccc2)c2nnc(-c3ccccc3F)o2)c1 (stereo not drawn),u,x,-25.0%,u,x,-29.5%
